Experimental data: PubChem BioAssay AID1241 (SRMLSC, 2008)
The campaign covered roughly 1,200 compounds. About 840 (70%) were called active. How the calls were made is not given here. The set was probably picked from earlier hits. Only a sample is shown. Entries that show only a call come without a potency. Potency and affinity values are given separately.

Test: compounds inducing NF-kB luciferase expression – cell-based, SH-SY5Y, dose response (AID 1241)
Conditions: SH-SY5Y NF-kB promoter luciferase reporter; series mostly up to 30 µM

SMILES | fold induction over control
CC(C)c1cc(C(=O)Nc2cc(Br)ccc2O)no1 | inactive
CC(C)Cc1cc(C(=O)Nc2cc(Br)ccc2O)no1 | inactive
CCc1cc(C(=O)Nc2ccc(C)cc2Br)cs1 | inactive
Cc1ccc(C(=O)COC(=O)c2ccc(O)cc2)cc1 | inactive
O=C(CC(SCc1ccco1)c1ccc(O)cc1)c1cccs1 (centres undefined) | inactive
O=C(CCC(=O)c1cccs1)c1cccs1 | inactive
Cc1ccc(C)c(OCC(=O)O/N=C(\N)c2ccccn2)c1 | inactive
CC(C)c1ccc(/C=N/NC(=O)c2c(Cl)cnn2C)cc1 | inactive
CC(=O)c1sc(NC(=O)c2cccc(C)c2)nc1C | inactive
O=C(Nc1cccnc1)c1cc(-c2ccc3c(c2)OCO3)on1 | inactive
O=c1c2c(nc3cc(-c4ccccc4)[nH]n13)CCS2 | inactive
Cc1ccc(CN2CN(S(=O)(=O)c3cccs3)c3nc4ccccc4nc32)cc1 | inactive
CCOC(=O)c1sc2nc3c(cc2c1N)COC(C)(C)C3 | inactive
Nc1c(C(=O)C2CC2)sc2nc3c(cc12)CCC3 | inactive
Cc1cccc(NC(=O)c2cc3ccccc3o2)c1 | inactive
COc1ccc(NC(=O)c2cc3ccccc3o2)cc1 | inactive
O=C(Nc1ccc(Cl)cn1)c1ccc([N+](=O)[O-])o1 | inactive
COc1ccc2oc(=N)c(C(=O)Nc3ccccc3)cc2c1 | inactive
O=C(Nc1cccc(Br)c1)c1cc2ccccc2o1 | inactive
CCN1C/C(=C/c2ccc(N3CCOCC3)cc2)C(=O)/C(=C/c2ccc(N3CCOCC3)cc2)C1 | inactive
Cc1ccc(NC(=O)/C(C#N)=C(\N)C(Cl)(Cl)Cl)nc1 | inactive
N/C(=N\OC(=O)COc1ccc(Cl)cc1Br)c1ccncc1 | inactive
CN1CCN(CC(=O)Nc2ccccc2[N+](=O)[O-])CC1 | inactive
COc1ccccc1/C=N\Nc1cn[nH]c(=O)c1Cl | inactive
